Where two headings read alike, the source gives them in different places. Screen size: about 13,000 compounds; about 3,200 (25%) showed an effect of 50% or more. The list shows a part of the results.

Results on 69 compounds are retold here after PMC4552634, “A New Set of Chemical Starting Points with Plasmodium falciparum Transmission-Blocking Potential for Antimalarial Drug Discovery” (PLoS ONE, 2015).

In this experiment the test system is P. falciparum stage V gametocytes. On the set-up: BacTiter-Glo ATP luminescence viability of purified stage V gametocytes in 384-well plates, per cent inhibition versus DMSO. Conditions: 48 h, 5 µM, inhibitor.

In the case of `COC(=O)c1ccc(CC(C)NCC(O)c2cccc(C(F)(F)F)c2)cc1` (stereo not drawn) [TCMDC-131435], the % Inhibition (commonly the change of the read-out against control, counted positive when it falls) (% Inhibition) is listed as 22.12%. Consider `O=C(/C=C/c1ccc(Cl)c(Cl)c1)NCCCCCN1CCCN(C(=O)Nc2ccc([N+](=O)[O-])cc2)CC1` [TCMDC-135754], for which the “% Inhibition” value is -58.55%.

`CC(=O)Nc1ccc(C(=O)Nc2cccc(-c3csc(-c4nc5ccccc5[nH]4)c3)c2)cn1` [TCMDC-132405]: the “% Inhibition” value was 77.44%. Turning to `Oc1cccc(-c2cnc3ccc(NCc4ccc(F)cc4)nn23)c1` [TCMDC-136676], the “% Inhibition” value was 39.41%. The same measure, in the same setting: the same measure for `Nc1nc(Cc2ccc(Cl)cc2)nc(Cc2ccc(Cl)cc2)n1` [TCMDC-137497]: 78.01%; for `CC(=O)NCCNc1nccc(N2CCc3ncnc(Nc4ccc(OCc5ccccn5)c(Cl)c4)c3C2)n1` [TCMDC-135447]: 3.253%; for `COc1ccc(CNCc2ccc(-c3cccc(-c4nc5ccccc5[nH]4)c3)cc2)cc1.O=C(O)C(F)(F)F` [TCMDC-132546]: 33.45%. For `Cc1noc(C)c1-c1cccc(CNCc2cccc(-c3ccc(-c4nc5ccccc5[nH]4)s3)c2)c1.O=C(O)C(F)(F)F` [TCMDC-133048], the “% Inhibition” value was 14.32%. Same read-out and setting: the same measure for `CCN(CC)CCN(Cc1ccc(-c2ccc(C(F)(F)F)cc2)nc1)C(=O)Cn1cc(Cc2cnn(C)c2)c(=O)n2nc(-c3ccccc3)cc12` [TCMDC-140691]: 119%. On the same count and under the same terms, as for `c1ccc(N2CCN(c3cc(-c4cccnc4)nc(-c4ccncc4)n3)CC2)nc1` [TCMDC-125418], the figure is 44.02%. On the same count and under the same terms, as for `NS(=O)(=O)c1cccc(Nc2nccc(-c3cnn4ncccc34)n2)c1` [TCMDC-138919], the figure is -22.3%; as for `CS(=O)(=O)CCNCc1ccc(-c2cc3c(Nc4ccc(OCc5cccc(F)c5)c(Cl)c4)ncnc3s2)[nH]1` [TCMDC-135511], -19.72%.

Turning to `Clc1ccc(OCCC2CCN(CCCCCCN3CCCCC3)CC2)cc1Cl` [TCMDC-138982], the “% Inhibition” value stood at 100.1%. Still for that read-out and setting: as for `Clc1ccc(-c2ncc(-c3ccncc3)[nH]2)cc1Cl` [TCMDC-135775], the figure is -31.04%; as for `CC(CN(C)C)C(=O)Nc1cccc(-c2cccc(-c3nc4ccccc4[nH]3)c2)c1` (stereo not drawn) [TCMDC-137101], 94.09%. On the same count and under the same terms, as for `O=S(=O)(c1cccc(F)c1)c1ccc(Nc2ncnc3cc(Br)sc23)cc1Cl` [TCMDC-135626], the figure is 18.51%; as for `Cc1sc(CNCCCNc2cc(=O)c3ccccc3[nH]2)c(I)c1C` [TCMDC-140907], -22.52%; as for `Cc1cc(C(=O)CN2C(=O)NC(C)(c3cccc4ccccc34)C2=O)c(C)n1Cc1ccco1` (stereo not drawn) [TCMDC-125264], 12.34%.

In the case of `CCCCCCCCc1c(C)[nH]c(C)c(Cl)c1=O` [TCMDC-137538], the “% Inhibition” value is recorded as 68.39%.

For the compound `O=S(=O)(Nc1cccc(CCN2CCCCC2CCN2CCCC2)c1)c1cccc2ccccc12` (stereo not drawn) [TCMDC-134092], the “% Inhibition” value turned out to be 40.53%.

As for `O=C(NCCCCN1CCC(c2ccc3c(c2OCCN2CCCC2=O)CCCC3)CC1)c1ccc(-c2ccc(C(F)(F)F)cc2)cc1` [TCMDC-138773], the “% Inhibition” value amounted to 108.1%.

For the compound `Cn1nccc1C(=O)NCCNCc1ccc(-c2ccc(-c3nc4cc(F)ccc4[nH]3)cc2)cc1.O=C(O)C(F)(F)F` [TCMDC-133012], the “% Inhibition” value amounted to -30.72%.

`CC(C)CNCc1cccc(-c2ccc(CNc3ccc4ncccc4c3)cc2)c1` [TCMDC-140722]: the “% Inhibition” value stood at 48.08%.

Regarding `CN1CCN(c2ccc(Nc3c(C(N)=O)cnc4cc(-c5ccoc5)ccc34)cc2)CC1.Cl` [TCMDC-135440], the “% Inhibition” value is -93.68%. For `NC1=NC(c2ccccc2)(c2ccccc2)C(=O)N1CCOc1ccccc1` [TCMDC-136493], the “% Inhibition” value is recorded as -46.39%.

Take `Brc1ccc(Nc2nc3ccccc3nc2Nc2ccc(Br)cc2)cc1` [TCMDC-125776]: the “% Inhibition” value was found to be -38.43%. In the case of `Nc1ccc(-c2ccc(NC(=O)Nc3cc(C(F)(F)F)ccc3F)cc2)cn1` [TCMDC-133410], the “% Inhibition” value turned out to be 11.7%.

For `CC(C)COc1ccc(Cl)cc1Cc1ccc(-c2nc3cc(F)c(F)cc3[nH]2)o1` [TCMDC-136561], the “% Inhibition” value is recorded as 53.5%. Same read-out and setting: the same measure for `Cc1[nH]c2ccccc2c1C(=O)C(C)Sc1nnc(-c2ccccc2Br)[nH]1` (stereo not drawn) [TCMDC-125114]: 93.54%; for `Cc1nnsc1C(=O)Nc1cccc(-c2cccc(-c3nc4ccccc4[nH]3)c2)c1` [TCMDC-137078]: 82.4%; for `N#Cc1cccc(Nc2nccc(NCC(O)c3ccc(C(F)(F)F)cc3)n2)c1` (stereo not drawn) [TCMDC-136590]: 5.433%. For `N#Cc1ccc(N2CCN(Cc3ccc(-c4ccc(-c5nc6ccc(F)cc6[nH]5)s4)cc3)CC2)nc1` [TCMDC-133115], the “% Inhibition” value was -21.41%.

Consider `O=C(Nc1ccc([N+](=O)[O-])cc1O)Nc1ccccc1Oc1ccccc1` [TCMDC-139010], for which the “% Inhibition” value was -27.06%. For the compound `NC(N)=Nc1ccc(OCCCCCOc2ccc(N=C(N)N)cc2)cc1` [TCMDC-137482], the “% Inhibition” value came out at 39.96%.

Take `COc1cc(C(=O)NC2CCC(CN3CCC(c4c[nH]c5ccccc45)CC3)CC2)cc(Cl)n1` (stereo not drawn) [TCMDC-139937]: the “% Inhibition” value came to 89.84%. The same measure, in the same setting: as for `CC(C)N1CCN(C(CN2CCN(CCCOc3cccc4ccccc34)CC2)c2ccc(F)cc2)CC1` (stereo not drawn) [TCMDC-135494], the figure is 68.95%; as for `NC1CCCN(Cc2cccc(-c3ccc(-c4nc5ccccc5[nH]4)s3)c2)C1.O=C(O)C(F)(F)F` (stereo not drawn) [TCMDC-133870], 15.45%. On the same count and under the same terms, as for `Cc1nc2ccccc2c(=O)n1NCc1ccc(Cl)c(Cl)c1` [TCMDC-131405], the figure is 15.32%; as for `CNCCCNCc1ccc(-c2ccc(F)c(Cl)c2)o1` [TCMDC-125237], 65.13%; as for `N#Cc1ccc(-c2nc(CO)c(C(=O)NCCCCN3CCC(c4ccc5c(c4OCC(N)=O)CCCC5)CC3)s2)cc1` [TCMDC-138872], -1.012%. Turning to `CCOC(=O)c1cc(C(=O)NCCCCN2CCC(c3cn(C)c4ccccc34)CC2)ccc1-c1ccc(C(F)(F)F)cc1` [TCMDC-138751], the “% Inhibition” value was 1.206%. Same read-out and setting: the same measure for `CCCCNC(=O)[C@H](CC1CCCCC1)NC(=O)c1ccc(O)c(-c2cccc(C(F)(F)F)c2)c1` [TCMDC-140812]: 31.87%; for `CCCCCCCn1c(=O)c(C(=O)Nc2c(C)cccc2C)c(O)c2ccccc21` [TCMDC-124465]: 13.41%. As to `O=C(Nc1cccc(-c2ccc(-c3nc4cc(C(F)(F)F)ccc4[nH]3)s2)c1)c1ccncc1` [TCMDC-136960], the “% Inhibition” value is -10.77%. In the case of `CC(NC(=O)c1ccc(O)c(-c2ccc(Cl)c(Cl)c2)c1)C(=O)NC1CCCCC1` (stereo not drawn) [TCMDC-140823], the “% Inhibition” value is on record as 42.42%.

Consider `N[C@@H](CCNCc1ccc(-c2cccnc2)cc1)Cc1ccc(F)c(F)c1` [TCMDC-132122], for which the “% Inhibition” value was found to be 33.59%. On the same count and under the same terms, as for `O=C(NC(=O)c1ccccc1)NC1CCN(c2ccnc3cc(Cl)ccc23)C1` (stereo not drawn) [TCMDC-133403], the figure is -14.2%; as for `CCCC(C)Nc1nc(C)cc(N[C@@H](Cc2ccccc2)C(=O)NCCOc2ccccc2)n1` (stereo partly drawn) [TCMDC-134765], -43.65%; as for `Cc1[nH]n(-c2cccc(Cl)c2)c(=O)c1-c1ccc(Cl)cc1` [TCMDC-123495], -44.23%. The same measure, in the same setting: the same measure for `COc1ccc(NC(=O)c2cccc(Br)c2)cc1N1CCN(CCCCCCCN2CCN(c3cc(NC(=O)c4cccc(Br)c4)ccc3OC)CC2)CC1` [TCMDC-139020]: 104.8%; for `COc1ccc(NC(=O)CCNc2cc(C)nc(NCCc3ccc(F)cc3)n2)cc1` [TCMDC-134864]: 55.47%; for `O=C(Nc1cccc(-c2ccc(-c3nc4ccc(C(F)(F)F)cc4[nH]3)cc2)c1)c1cnc[nH]1` [TCMDC-136938]: -50.65%. Same read-out and setting: as for `CCCCOC(=O)c1ccc(Nc2cc(C)nc3ccc(OC)cc23)cc1` [TCMDC-124192], the figure is 8.663%; as for `COc1c(C2CCN(CCCCNC(=O)c3ccc(-c4ccc(C#N)cc4)c(O)c3)CC2)ccc2c1CCCC2` [TCMDC-138682], 69.72%.

As to `CN1CCC(N2CCN(C(=O)c3cccc(-c4cccc(-c5nc6ccccc6[nH]5)c4)c3)CC2)CC1` [TCMDC-132312], the “% Inhibition” value is 7.191%. Still for that read-out and setting: the same measure for `COc1cccc(OC2CCN(C(=O)c3cc(C(C)(C)C)nn3Cc3ccccc3)CC2)c1` [TCMDC-134143]: -6.866%; for `O=C(Nc1ccc(OC2CCN(Cc3ccc(F)cc3)C2)c(Cl)c1)c1ccc(F)cc1` (stereo not drawn) [TCMDC-133763]: 12.34%. Still for that read-out and setting: as for `Cc1cc(-c2cccc(CNC3CCN(C)CC3)c2)ccc1S(=O)(=O)NCCc1ccccn1` [TCMDC-132381], the figure is 33.36%. Still for that read-out and setting: as for `CSc1cccc(Nc2nc3ccc(S(=O)(=O)NCC(C)C)cc3n2C(C)C(C)C)c1` (stereo not drawn) [TCMDC-136235], the figure is -38.43%; as for `Cc1cc(N2CCN(C(=O)OC(C)(C)C)CC2)ccc1N` [TCMDC-125886], -87.61%. On to `CCCC(=O)NC(NC(=S)Nc1ccc([N+](=O)[O-])cc1)C(Cl)(Cl)Cl` (stereo not drawn) [TCMDC-125817], for which the “% Inhibition” value came to 27.07%. The same measure, in the same setting: the same measure for `CC(Cc1ccc(S(=O)(=O)N(C(C)C)C(C)C)cc1)NCC(O)c1cccc(C(F)(F)F)c1` (stereo not drawn) [TCMDC-131526]: 19.58%. Regarding `CC1(C)CCC(C)(C)c2c1ccc(C1CCN(CCCCNC(=O)c3ccc(-c4ccc(C#N)cc4)cc3)CC1)c2O` [TCMDC-135505], the “% Inhibition” value was 91.89%. With `CCCCCCCC1CCN(C[C@H](O)c2ccnc3ccc(OC)cc23)CC1` [TCMDC-139640], the “% Inhibition” value was 6.722%. The same measure, in the same setting: the same measure for `O=C(Nc1ccccc1)N1CCOC(CCN2CCC(F)(F)CC2)(c2ccc(Cl)c(Cl)c2)C1` (stereo not drawn) [TCMDC-135565]: -12.88%. For the compound `CCCc1cc(Cc2cnc(N)nc2N)ccc1OCCCCCC(=O)OCC` [TCMDC-137232], the “% Inhibition” value is given as -11.7%. On the same count and under the same terms, as for `COCCNCc1cccc(-c2ccccc2CN(C(=O)c2ccc3c(c2)OCO3)c2ccc(OC)cc2)c1` [TCMDC-140571], the figure is 88.17%; as for `CC(=O)CC(=O)N1CCN(c2ccccc2)CC1` [TCMDC-125502], -5.255%; as for `Cc1ccc(C(O)CNc2ccnc(Nc3cccc(-c4csc(C)n4)c3)n2)cc1` (stereo not drawn) [TCMDC-136570], 6.544%.
